Measured values from PubChem BioAssay (NCI).
The panel holds about 83,000 compounds, 20% with a hit somewhere; the sample as a whole holds those more often.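 Results are percent growth after 48 hours of single-concentration exposure. 100 means growth as in untreated cells, lower positive values show inhibition; negative values down to -100 show cell death.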 Active and inactive are the calls of the source.

test system: U251 CNS; experiment: NCI-60 one-dose screen, 48 h (100 = growth as untreated, 0 = no growth, -100 = all killed); conditions: 10 µM unless noted
Method: Growth inhibition of the U251 human tumor cell line is measured as a screen for anti-cancer activity. Cells are grown in 96 well plates and exposed to the test compound for 48 hours. Compounds are tested at a single concentration, which is 10^-5 M for most compounds. The reported endpoint is percent growth (GI% or GIPRCNT), where numbers from 0 - 100% represent growth inhibition, and numbers from -100% - 0 represent cell death. For example, a value of 40 represents 60% growth inhibition. A value of 0 means no net growth occurred over the course of the experiment. A value of -40 indicates 40% of cells at the beginning of the experiment died by the end of the experiment. A value of -100 means all cells are dead at the end of the experiment.
NCI-60 Human Tumor Cell Lines Screen was performed using the standard one-dose NCI protocol, which is described in more detail at https://dtp.cancer.gov/discovery_development/nci-60/default.htm.
Compounds with GIPRCNT values below 10 were considered active. Activity score was based on GIPRCNT using the following formula: […]
Score is 0 for GIPRCNT values of 100 or above, 50 for GIPRCNT values of 0, and 100 for GIPRCNT values of -100.

Row | Structure (SMILES) | growth
1 | CCc1[nH]nc(-c2ccc(OC)cc2)c1-c1ccccc1OCCN(CC)CC | 96% (inactive)
2 | CCCCCCCC/C=C/CCCCCCCC1=NC(C)(C)CN1CC(C)O (stereo not given) | -17% (active)
3 | NC(=O)NN=C(C1CC1)C1CC1 | 98.4% (inactive)
4 | COc1cc([C@@H]2c3cc4c(cc3C(O[C@@H]3O[C@@H]5CO[C@@H](c6cccs6)OC5[C@H](O)[C@H]3O)C3COC(=O)[C@@H]32)OCO4)cc(OC)c1O (stereo not given in full) | -15.5% (active)
5 | CC(=O)NCCSC(=O)C(=O)SCCNC(C)=O | 108% (inactive)
6 | CC(C)c1nc(N(C)S(C)(=O)=O)nc(-c2ccc(F)cc2)c1/C=C/[C@@H](O)C[C@@H](O)CC(=O)O | 61.7% (inactive)
7 | NC(N)=N/N=C(/c1ccccc1)c1ccc(Cl)cc1 | 70.8% (inactive)
8 | N#CCCN(CCO)c1ccccc1 | 101% (inactive)
9 | O=C(Nc1ccc(Cl)cc1)Nc1ccc(Nc2nncc3ccccc23)cc1 | 18.3% (inactive)
10 | CSc1nc2c(c(=O)[nH]1)C(c1ccc(Cl)cc1)C1=C(N2)/C(=C/c2ccc(Cl)cc2)CNC1 (stereo not given) | -16.1% (active)
11 | Cc1nnc(Nc2ccc(NC(=O)Nc3ccc(Cl)cc3)cc2)c2ccccc12 | 5.4% (active)
12 | Clc1ccc2c(Nc3ccc4oc(NCCN5CCCC5)nc4c3)ccnc2c1 | 70.1% (inactive)
13 | CSc1nnc(C2=CC(=O)c3ccccc3C2=O)n1-c1ccccc1 | 76.5% (inactive)
14 | Cc1nc(N)[nH]c(=O)c1C | 95.4% (inactive)
15 | Nc1ccc(S(=O)(=O)Nc2ncccn2)cc1 | 106% (inactive)
16 | O=C(CSc1nc2c(n1Nc1ccccc1)-c1ccccc1SC2)Nc1nc(-c2ccc(Cl)cc2)cs1 | 34.4% (inactive)
17 | CCC(C)(C)C(=O)O[C@H]1C[C@@H](C)C=C2C=C[C@H](C)[C@H](CC[C@@H]3C[C@@H](O)CC(=O)O3)[C@H]21 | 4.81% (active)
18 | O=C(c1nn(-c2ccc(Cl)cc2)cc1O)n1nc(C(F)(F)F)cc1-c1ccccc1 | 46.8% (inactive)
19 | Cc1cc2c(cc1[N+](=O)[O-])NC(CNC(C)C)CC2 (stereo not given) | 99.2% (inactive)
20 | Nc1ccc2c3c(cccc13)-c1ccccc1-2 | 94.9% (inactive)

Row | Structure (SMILES) | growth
21 | O=C1C(Cl)=C(N=Nc2c(Cl)c(O)c3ccccc3c2O)C(=O)c2ccccc21 | 53.3% (inactive)
22 | Clc1ccc(-n2cnc3c(Cl)ncnc32)cc1Cl | 78.2% (inactive)
23 | CCSc1nnc2n(Cc3ccccc3)c(=O)c3c(C)c(C(N)=O)sc3n12 | 103% (inactive)
24 | CCN1CCN(c2cc(-c3cn[nH]c3-c3cc(C)cc(OC)c3)nc(-c3cccnc3)n2)CC1 | 48.3% (inactive)
25 | O=C1N(C2CCCCC2)C(=O)N1C1CCCCC1 | 48% (inactive)
26 | O=Cc1c[nH]c2ccc(NC(=O)OCc3ccccc3)cc12 | 78.8% (inactive)
27 | COc1cc(OC)c2sc(-c3ccc(-n4cncc4-c4ccc(N)cc4)cc3)nc2c1 | 59.3% (inactive)
28 | c1cncc(CNc2ccccc2-c2nnc(Nc3ccc4c(c3)OCO4)o2)c1 | 23% (inactive)
29 | CCc1ccc(CCN2C(=O)c3ccccc3C2=O)nc1 | 103% (inactive)
30 | COc1cc(C2CC(c3ccc(C)cc3)=NN2C(C)=O)ccc1Oc1ccnc2cc(Cl)ccc12 (stereo not given) | 14.7% (inactive)
31 | O=C(Nc1cccc(-n2cc(-c3ccncc3)c(-c3ccc(O)c(Cl)c3)n2)c1)Nc1ccc(Cl)c(C(F)(F)F)c1 | -64.4% (active)
32 | Cc1scc2c1N(C(=O)CN1CCN(C)CC1)c1ccccc1NC2=O | 99.6% (inactive)
33 | O=C1Nc2ccccc2C12Nc1cc(Cl)ccc1S2 (stereo not given) | 98.5% (inactive)
34 | C/C(=C\CCc1ccsc1)CC/C=C(\C)CCCN1CCN(CCO)CC1 | 6.55% (active)
35 | Oc1ccc(-c2nn(-c3ccccc3)cc2-c2nc3ccccc3s2)cc1 | 94% (inactive)
36 | C/C(=C\CCc1ccsc1)CC/C=C(\C)CCCN1CCC(CO)CC1 | -3.53% (active)
37 | N#CCCCCCn1c2ccccc2c2c3c(c4c5ccccc5[nH]c4c21)C(=O)N(O)C3=O | -46.2% (active)
38 | Cn1cc(-c2csc(-c3cn(C)c4ncccc34)n2)c2cc(Br)cnc21 | 87.9% (inactive)
39 | CC(C)c1ccc(C(=O)Nc2sc3c(CN(C)C)c(O)ccc3c2C(N)=O)cc1 | 34.3% (inactive)
40 | Cc1[nH]n(C(N)=S)c(=O)c1N=Nc1ccc(F)c(Cl)c1 | 108% (inactive)
